Compound activity (PubChem BioAssay)
BoNT A protease – inhibitors of Botulinum neurotoxin A light chain protease | multiplex microsphere protease substrate cleavage, flow cytometry | inhibition, % at 10 µM | actives 0.17% (n = 360,000); further: plate controls were buffer without enzyme for full effect and enzyme alone for no effect
Bead autofluor – counter-screen for toxin protease inhibitors: compound fluorescence. compound autofluorescence counterscreen, microsphere flow cytometry; stronger effect = higher value. fluorescence intensity (no concentration beside the values). actives 3.1% (n = 360,000). AID 624483; in the data active means fluorescence intensity above about 16000; inconclusive means no clear call, values can overlap the other calls
Anthrax LF prot – blocks Bacillus anthracis lethal factor protease; multiplex microsphere protease cleavage assay, LF; P15917; actives 0.12% (n = 360,000); inhibition, % at 10 µM; further: plate controls were buffer without enzyme for full effect and enzyme alone for no effect
Target sequence (P15917 whole entry, looked up): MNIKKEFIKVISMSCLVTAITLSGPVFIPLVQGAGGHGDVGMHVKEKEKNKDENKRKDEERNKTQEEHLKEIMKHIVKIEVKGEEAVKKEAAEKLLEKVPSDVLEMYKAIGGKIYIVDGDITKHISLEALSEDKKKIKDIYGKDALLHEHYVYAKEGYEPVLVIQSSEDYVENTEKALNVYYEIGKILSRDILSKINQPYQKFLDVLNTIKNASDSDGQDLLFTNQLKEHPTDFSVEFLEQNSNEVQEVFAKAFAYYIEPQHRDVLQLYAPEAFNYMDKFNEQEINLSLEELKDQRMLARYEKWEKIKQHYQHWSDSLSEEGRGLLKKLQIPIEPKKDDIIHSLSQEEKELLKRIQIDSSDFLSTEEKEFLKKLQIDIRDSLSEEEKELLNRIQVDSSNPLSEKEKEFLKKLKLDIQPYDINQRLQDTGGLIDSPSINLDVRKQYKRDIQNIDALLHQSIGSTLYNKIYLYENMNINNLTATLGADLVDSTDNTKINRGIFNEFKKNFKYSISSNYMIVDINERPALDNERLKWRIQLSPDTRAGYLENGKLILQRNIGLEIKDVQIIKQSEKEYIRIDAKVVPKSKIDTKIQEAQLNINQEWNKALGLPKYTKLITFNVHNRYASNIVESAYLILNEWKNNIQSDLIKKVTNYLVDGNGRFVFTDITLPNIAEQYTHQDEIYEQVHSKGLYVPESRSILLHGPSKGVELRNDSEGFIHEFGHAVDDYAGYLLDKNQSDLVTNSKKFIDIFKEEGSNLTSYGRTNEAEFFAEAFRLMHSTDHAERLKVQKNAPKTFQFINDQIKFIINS
BoNT-F LC inh – BoNT F light chain protease inhibition; Multiplex microsphere protease cleavage assay, flow cytometry; AID 588497; inhibition, % at 10 µM; actives 0.22% (n = 360,000); in the data active means inhibition above about 35%, passing the limit was not always enough; inconclusive means no clear call, values can overlap the other calls; further: plate controls were buffer without enzyme for full effect and enzyme alone for no effect
FBA Mtb inh – Mtb fructose-bisphosphate aldolase inhibition. P9WQA3. purified M. tuberculosis FBA, fluorescence read-out. inhibition, % at 1 µM. actives 2.3% (n = 360,000); in the data active means inhibition above about 27%;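 further: 0% = vehicle and 100% = reference inhibitor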
GDH-TPI inh – counter-screen for M. tuberculosis FBA inhibitors: GDH-TPI coupled enzymes; GDH-TPI coupled enzyme counterscreen, NADH absorbance; inhibition, % at 4.8 µM; actives 1.2% (n = 360,000); AID 588335; in the data active means inhibition above about 30%;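 further: 0% = DMSO wells and 100% = wells lacking the enzyme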
* hit, by the source's call; u = inconclusive; x = not tested or not shown; + = active, no number. A selection: hits, their analogues and other compounds. The true share with any hit is near 6.7%. Unless noted, no stated cut-off is given here; in the data, active means inhibition above about 30%; inconclusive means no clear call, values can overlap the other calls; inactive means below that.

SMILES	BoNT A protease	Bead autofluor	Anthrax LF prot	BoNT-F LC inh	FBA Mtb inh	GDH-TPI inh
COc1ccc2c(c1)c(C(=O)N/N=C/c1cn(C)c3ccccc13)c(C)n2C	u	4038	-14	u	-3	37*
Cc1ccc(OC(=O)COc2ccccc2C)cc1	-6	3589	8	-11	1	9
CCOC(=O)c1ccccc1NC(=O)c1cccs1	-2	17478*	-6	-5	-1	13
COc1ccc(OC)c(N=Cc2c(O)c3ccccc3oc2=O)c1	-5	3571	19	u	-1	20
CC1CCCCN1Cc1ccc(N)cc1 (stereo unspecified)	0	9545	0	-13	1	-7
CCSc1ccccc1C(=O)NCc1ccc(S(N)(=O)=O)cc1	-1	23721*	0	-2	0	0
Oc1ccc(-c2onc(C(F)(F)F)c2-c2cscn2)c(O)c1	0	2935	2	-1	1	8
CCc1cc2c(cc3c(=O)n(CC(=O)N4CCN(C)CC4)ncn32)s1	0	4345	-3	0	-2	2
Cc1ccc2c(c1)N(CC(=O)N1CCCc3ccccc31)C(=O)CO2	-1	16620*	-4	-1	2	-7
C=CCNc1oc(-c2cccs2)nc1C#N	5	14544	-2	5	+	28
COc1ccc(-c2oc3ccc(N4CCOCC4)cc3c2C#CC2(O)CCCCC2)cc1	0	3730	-4	-2	68*	29
CCCCn1c(N)c(N(CC(C)C)C(=O)c2ccc(COc3ccccc3)o2)c(=O)[nH]c1=O	-2	5435	0	-5	-3	1
O=C(Nc1cccc(F)c1)C1CCN(c2nnnn2-c2ccccc2)CC1	1	15912	-4	3	-1	-1
O=C(NC1CCCC1)c1cnn2c(C(F)(F)F)cc(-c3ccc4c(c3)OCO4)nc12	2	9056	2	7	1	5
Cc1nc(N/N=C/c2ccccc2)nc(N(C)c2ccccc2)c1[N+](=O)[O-]	-1	3804	-4	-9	2	5
CN(C)C(=O)CSc1nnc(CCCCCNC(=O)OC(C)(C)C)o1	u	u	u	u	1	15
Cc1ccc(C)c(OCCn2cc(/C=C(\C#N)C(=O)NCc3cccs3)c3ccccc32)c1	2	22488*	-2	3	1	18
O=C(O)CCC(=O)N1CCN(c2ccc(C(=O)c3ccc(F)cc3)cc2)CC1	0	3689	-3	-15	-1	38*
CNC(=S)N(CCO)Cc1cc2cc3c(cc2[nH]c1=O)OCCO3	2	3845	-14	23	16	12
COc1ccc(/C(N)=N/OC(=O)c2cc(-c3ccccc3)nc3ccccc23)cc1	2	19686*	-4	-1	-2	-6
CCCC(=O)Nc1ccc(Cl)c(-c2nc3ncccc3o2)c1	-3	3483	13	7	21	-2
COc1ccc(O)c(C(=O)c2cc(SCC(=O)O)c3nc4sc5c(c4c(=O)n3c2)CCCC5)c1	0	4677	4	-10	2	8
O=C(COc1ccc2ccc(=O)oc2c1)OCc1ccccc1	0	2301	0	0	11	7
Cc1cccc(-c2nc3ccccc3c(=O)n2N)c1	-2	3223	11	-6	0	1
COc1cc(C(C)=O)ccc1OC(=O)c1cc2cccc(OC)c2oc1=O	1	4568	2	0	-2	57*
SMILES	BoNT A protease	Bead autofluor	Anthrax LF prot	BoNT-F LC inh	FBA Mtb inh	GDH-TPI inh
CCOC(=O)C1CCN(Cc2cnc(Oc3ccc(C(C)(C)C)cc3)s2)CC1	-1	21136*	-4	-3	1	-2
CCCCSc1nc(N)c(C#N)c(-c2cccs2)c1C#N	3	19876*	-1	2	-4	5
Cn1c(C(=O)N2CCN(Cc3ccc4c(c3)OCO4)CC2)cc2sccc21	-1	16552*	-4	-1	-1	10
CCc1nc(SCC(=O)c2ccc(Cl)s2)c2oc3ccccc3c2n1	0	16776*	-2	-1	-1	11
NC(=O)c1cnn2c(C(F)(F)F)cc(-c3ccc(F)cc3)nc12	-2	22634*	-1	-2	5	25
Cc1ccc(C(C(=O)NC(C)(C)C)N(CC2CCCO2)C(=O)CCC(=O)Nc2ccccn2)cc1 (stereo unspecified)	0	4998	0	1	-2	-5
